Screens (PubChem)
Pf growth 96h = Primary qHTS for delayed death inhibitors of the malarial parasite plastid, 96 hour incubation. P. falciparum luciferase reporter growth, 96 h. Potency, µM (titrated, usually from 28.7 µM), inactives show at the top dose activity change, negative = inhibition, hits mostly inhibitors. hit rate 6.9% among 320,000. AID 504834, 2011; note: potency is the fitted concentration of half-maximal effect; % is set by controls: 0 for no effect and ±100 for the full control effect
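Erythrocytes infected with luciferase-expressing P. falciparum were dispensed at 2% hematocrit and 0.05% parasitemia (final), then incubated with compounds 96 hours at 37 C in 5% CO2. Luminescence after detection reagent addition reported growth.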
Pf growth 48h = Primary qHTS for delayed death inhibitors of the malarial parasite plastid, 48 hour incubation | hit rate 5.9% among 310,000 | P. falciparum luciferase growth in erythrocytes, 48 h | Potency, µM (highest dose often 28.7 µM), inactives show at the highest dose activity change, negative = inhibition, usual class: inhibitors | AID 504832, 2011; note: potency is the fitted concentration of half-maximal effect; % is set by controls: 0 for no effect and ±100 for the full control effect
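Compounds are pin-transferred into medium, infected erythrocytes (2% hematocrit, 0.1% parasitemia final) are added, and plates sit one parasite generation at 37 C in 5% CO2. Detection reagent is then added and luminescence measured.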
Cycloheximide cs = Cycloheximide Counterscreen for Small Molecule Inhibitors of Shiga Toxin | cell reporter, cycloheximide protein synthesis inhibition counterscreen | max response, % | hit rate 12% among 300,000; in the data active = max response mostly above about 13%, no sharp cut-off; inactive = mostly below about 14%; note: read at 38.3 µM for the half of the compounds with a filed dose; 0% is about no effect
NS1 inh = qHTS Assay for Inhibitors of Influenza NS1 Protein Function | Potency, µM (top dose mostly 46.1 µM), without a hit: at the top dose activity, positive = more growth | hit rate 0.4% among 270,000 | AID 2326, 2010; calls by dose curve; note: potency is the fitted concentration of half-maximal effect; actives are rising curves; nearly all actives have a fitted effect of over 50% in size
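Read-out: OD600 growth recovery of NS1-expressing budding yeast. Cells grown overnight at 30C in -URA glucose medium, washed, resuspended and diluted 1:100 in 2% galactose assay medium, pH 6.0. Same strain lacking NS1 served as positive control.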
Shiga inhibitor = A qHTS for Small Molecule Inhibitors of Shiga Toxin; Vero cells, Shiga toxin protein synthesis inhibition reporter; hit rate 9.2% among 290,000; inhibition, % at 38.7 µM; in the data active = inhibition mostly above about 28%, no sharp cut-off; inactive = mostly below about 43%; note: 0% is about no effect
The depositor's hits bear a star; ? = inconclusive; nt = not tested or not shown; [ ] = another dose, or the depositor's remark. This is a sample that favours compounds with a hit; in the whole collection about 21% have one here. Unless noted, calls come from the whole dose curve; as a rule, active = well fitted inhibition curve with a large enough effect; inconclusive = small, poorly fitted or top-dose-only effect, or another doubt; inactive = no such curve, though single readings can be large or run the other way.

SMILES | Pf growth 96h | Pf growth 48h | Cycloheximide cs | NS1 inh | Shiga inhibitor
Cc1cccc(OCC(=O)Nc2nnc(S(=O)(=O)N3CCC(C)CC3)s2)c1 | ? | 42.5% | -2.6 | -0.3% | -3.4
CCNc1oc(COc2cccc(C)c2)nc1C#N | ? | -2.7% | 23.0* | -10.6% | 47.5
CCCc1ccc2c(N)c(C#N)sc2n1 | 52.1% | 51.3% | 5.9 | -14.9% | 21.9
CN(C)c1ccnc(Oc2ccccc2)c1C#N | 26.1% | 21.7% | 12.2 | 1.6% | 19.1
O=C(Nc1cccc(Cl)c1)N1CCN(C2c3ccccc3-c3ccccc32)CC1 | ? | 9.28µM* | -1.0 | 1.8% | -3.8
Cc1cc(OCCOCCN2CCCC2)ccc1C(C)C | 10.4µM* | ? | 0.6 | 0.5% | -12.3
COc1cccc(NC(=O)c2cccnc2)c1 | -2.2% | 56.1% | 31.6* | -0.2% | 31.1
COc1ccc(NC(=O)C2CCCN2S(=O)(=O)c2cccc3cccnc23)cc1OC (stereo unspecified) | ? | 12.0% | 4.2 | -8.3% | -6.4
N/C(=N\OC(=O)c1cccc(Br)c1)c1ccccn1 | -25.2% | -83.1% | 65.8* | -62.1% | 35.9*
CC(=O)c1c(C)[nH]c(C(=O)COC(=O)C2CC2)c1C | 24.8% | -14.3% | 17.5 | nt | 34.0
CCc1cccc2sc(N(CCCN3CCOCC3)C(=O)CS(=O)(=O)c3ccccc3)nc12 | ? | 9.28µM* | nt | nt | nt
COc1cc(/C=C(/C#N)c2nc3ccccc3c(=O)[nH]2)ccc1O | ? | 24.8% | -6.3 | -1.3% | 13.7
COc1ccc(C(=O)Nc2nc3c(s2)Cc2cc(OC)ccc2-3)cc1 | ? | 5.86µM* | 10.8 | 6.0% | 32.0
Clc1ccccc1OCc1nnc(-c2ccccc2Br)o1 | ? | 40.5% | 52.2* | -33.5% | 120.2*
O=C(COc1cc(Cl)c(Cl)cc1Cl)N1CCN(c2ccccn2)CC1 | -2.7% | 6.0%[5.75 µM] | 1.6 | nt | -4.3
COc1cccc(NC(=O)c2ccc3c(c2)CCCC3)c1 | 311.2% | 272.7% | 48.8* | -32.7% | 73.0*
CCOc1cc(NS(=O)(=O)c2ccc(NC(C)=O)cc2)c(OCC)cc1NC(=O)C(C)C | nt | -16.7% | -1.7 | 6.4% | -8.3
COc1ccccc1-c1cc(C(=O)N2CCc3ccccc3C2)no1 | nt | nt | nt | -84.4% | nt
O=C(Nc1cccc(C(=O)NC2CC2)c1)c1ccc(Cl)c(S(=O)(=O)N2CCOCC2)c1 | 13.1µM* | ? | nt | nt | nt
O=S(=O)(NCc1cccs1)c1cccc2cccnc12 | 24.1% | 3.2% | -1.0 | 4.4% | -4.0
CCC1CCCCN1C(=O)CSc1nnc(-c2ccc3c(c2)OCCO3)o1 (stereo unspecified) | ? | ? | 26.8* | -38.8% | 28.3
CC12CCC(=O)N1C(C(=O)N1CCN(c3ccc(C(F)(F)F)cc3[N+](=O)[O-])CC1)CS2 (stereo unspecified) | -9.8% | -2.5% | -1.7 | 2.1% | -5.5
CCNS(=O)(=O)c1ccc(NC(=O)CC(C)c2ccccc2)cc1 (stereo unspecified) | -47.5%[5.75 µM] | -18.9%[5.75 µM] | -4.7 | nt | -1.4
Cc1ccccc1-c1nnn(Cc2cccc(S(=O)(=O)N3CCOCC3)c2)n1 | -28.2% | ? | nt | nt | nt
CCOC(=O)c1cnc2c(Cl)c(Cl)ccc2c1N1CCN(C)CC1 | 83.0% | ? | -3.5 | 3.0% | -2.5
SMILES | Pf growth 96h | Pf growth 48h | Cycloheximide cs | NS1 inh | Shiga inhibitor
N#Cc1nc(-c2ccc(OCc3ccc(Cl)cc3)cc2)oc1NCCCn1ccnc1 | ? | 2.33µM* | 6.7 | ? | 52.2
Cc1cccc(N2CCN(C(=O)CN3C(=O)C4CC=CCC4C3=O)CC2)c1C (stereo unspecified) | 134.9% | 36.0% | 28.4 | nt | 75.5*
CCC(=O)Nc1cccc(-c2nnc(-c3cccc(NC(=O)CC)c3)o2)c1 | 1.17µM* | 5.22µM* | 12.3 | 1.3% | -6.6
COc1ccc(-c2cc(C(=O)c3c(N)n(C)c(=O)n(C)c3=O)c3ccccc3n2)cc1OC | 38.3% | 65.7% | 25.0* | -24.0% | 14.1
O=C(O)CCc1ccc(-c2ccccc2)n1-c1cccc(O)c1 | 1.5% | 16.2% | 22.7* | 10.7% | 54.3*
COc1ccccc1CNC(=O)C(=O)NCC1CCCO1 (stereo unspecified) | 5.86µM* | 54.1% | 23.9* | 3.6% | 61.8*
Cc1c(C(=O)N(Cc2cccc(Br)c2)C2CCS(=O)(=O)C2)oc2ccc(F)cc12 (stereo unspecified) | 13.1µM* | ? | -0.2 | 29.2% | -2.5
